Experimental data as given in PubChem BioAssay AID463173 (ICCB-Longwood Screening Facility, Harvard Medical School, 2010).
Hit rate of the full screen: of about 52,000 compounds, about 4,300 (8.3%) were called active. The full list was thinned out, with actives kept by preference. A number with no mark means an inactive call. No stated cut-off is given here; in the data, active means survival mostly below about 52% (no sharp cut-off); inactive means mostly above about 56%.

The compounds below were run on DeltatarO mutant (assay: growth inhibition of S. aureus wild type versus tarO mutant, primary screen, teichoic acid synthesis inhibitors, RN4220, OD600 (AID 463173)). Conditions: OD600, 18 h, active compounds read low, screened at 18.75 µg/mL (by protocol).

Going from `O=C1N(Cc2ccccc2)c2ccccc2C1(O)c1c[nH]c2ccccc12` (stereo not given) to `O=C1N(Cc2ccccc2Cl)c2ccccc2C1(O)c1c[nH]c2ccccc12` (stereo not given), the survival rises from 55% to 64%.

Compared with `CCCCN1C(=O)C(O)(c2c[nH]c3ccccc23)c2cc(Br)ccc21` (stereo not given), `O=C1N(Cc2ccccc2)c2ccc(Cl)cc2C1(O)c1c[nH]c2ccccc12` (stereo not given) is higher in survival: 50% for the first, 66% for the second.

Going from `Cc1ccc(C)c(CN2C(=O)C(O)(c3c[nH]c4ccccc34)c3ccccc32)c1` (stereo not given) to `CC(C)N1C(=O)C(O)(c2c[nH]c3ccccc23)c2ccccc21` (stereo not given), the survival falls from 142% to 129%.

First: CCc1ccccc1NC(=O)Nc1c[nH]c(=O)[nH]c1=O
Second: COc1ccccc1CNS(=O)(=O)c1ccc(-c2cc(C(F)(F)F)on2)s1
The survival of the first is lower: 75% for the first, 102% for the second.

Compared with `c1ccc(Nc2c(-c3ccccc3)nc3ncccn23)cc1`, `Cc1ccc(-c2nc3ccccc3n3c(-c4ccccc4)c4c(=O)n(C)c(=O)n(C)c4c23)cc1` is higher in survival: 81% for the first, 97% for the second.

Compared with `O=C(OCc1cc(=O)n2nc(-c3cccs3)sc2n1)c1ccccc1`, `CCc1nn(CC(=O)NCCCc2ccccc2)c(=O)c2cc3ccccc3n12` is higher in survival: 65% for the first, 90% for the second.

Going from `C/C(=N\NC(N)=O)C1CC(Cc2ccccc2)C(=O)O1` (stereo not given) to `COc1ccc(N2CC(NC(=O)c3ccco3)CC2=O)cc1` (stereo not given), the survival rises from 57% to 58%.

First: COc1ccc(Br)cc1CNC(=O)C1CCCCN1S(=O)(=O)c1ccc(F)cc1 (stereo not given)
Second: COc1ccccc1CNC(=O)C1CCCN(C(=O)c2cnn(-c3ccc(F)cc3)c2-n2cccc2)C1 (stereo not given)
The survival of the first is higher: 81% for the first, 76% for the second.

Compared with `CC(C)(C)CC(=O)NCC(c1ccc2c(c1)OCO2)N1CCOCC1` (stereo not given), `CNC(=O)C(=O)NCC(c1ccc2c(c1)OCO2)N1CCOCC1` (stereo not given) is higher in survival: 80% for the first, 89% for the second.

First: COc1cccc(C(=O)NCC(c2ccc3c(c2)OCO3)N2CCN(C)CC2)c1 (stereo not given)
Second: CCOc1ccc(C(=O)NCC(c2ccc3c(c2)OCO3)N2CCN(C)CC2)cc1 (stereo not given)
The survival of the first is higher: 112% for the first, 78% for the second.

Going from `COc1ccc(CNC(=O)C(=O)NCC(c2ccc3c(c2)OCO3)N2CCOCC2)cc1` (stereo not given) to `COc1ccc(CCNC(=O)C(=O)NCC(c2ccc3c(c2)OCO3)N2CCOCC2)cc1OC` (stereo not given), the survival falls from 99% to 69%.

Compared with `O=C(NCCO)C(=O)NCC(c1ccc2c(c1)OCO2)N1CCOCC1` (stereo not given), `CN(C)CCNC(=O)C(=O)NCC(c1ccc2c(c1)OCO2)N1CCOCC1` (stereo not given) is lower in survival: 75% for the first, 69% for the second.

Going from `CN(C)CCCNC(=O)C(=O)NCC(c1ccc2c(c1)OCO2)N1CCOCC1` (stereo not given) to `COCCCNC(=O)C(=O)NCC(c1ccc2c(c1)OCO2)N1CCOCC1` (stereo not given), the survival falls from 106% to 95%.

First: CC1=C(C(=O)Nc2cccc(C(F)(F)F)c2)C(c2ccccc2)n2ncnc2N1 (stereo not given)
Second: CCOc1ccc(C(C(=O)NC2CCCC2)N(Cc2ccco2)C(=O)Cn2nnc3ccccc32)cc1OC (stereo not given)
The survival of the first is lower: 103% for the first, 110% for the second.

First: COc1ccc(CN2C3CCCC2CC(NC(=O)NC2CCCCC2)C3)cc1 (stereo not given)
Second: CC1CCCCN1C(=O)CSc1nnc2c3ccccc3n(CC(=O)O)c2n1 (stereo not given)
The survival of the first is lower: 85% for the first, 97% for the second.

Compared with `Cc1ccc(F)cc1NC(=O)CCc1c(C)nn(-c2ccc(N3CCCC3)nn2)c1C`, `CCOC(=O)c1c(C)[nH]c(C)c1S(=O)(=O)N1CCCC(C(=O)Nc2cc(C)ccc2C)C1` (stereo not given) is higher in survival: 78% for the first, 83% for the second.

Compared with `COc1ccc(-c2cccc(NS(=O)(=O)c3cc(C)ccc3OC)c2)nn1`, `COc1ccc(CNS(=O)(=O)c2ccc(-c3cc(C(F)(F)F)on3)s2)cc1OC` is lower in survival: 122% for the first, 118% for the second.

First: Nc1c(-c2nc(-c3ccc(Cl)cc3)cs2)c2ccccn2c1C(=O)c1ccc2c(c1)OCO2
Second: CCN(C(=O)Cn1nnc2sc3c(c2c1=O)CCC(C(C)(C)C)C3)c1cccc(C)c1 (stereo not given)
The survival of the first is higher: 101% for the first, 78% for the second.

`Cc1ccccc1CN1C(=O)C(O)(c2c[nH]c3ccccc23)c2cc(Cl)ccc21` (stereo not given) was tested, and the survival was -2% (active).
With `CCN1C(=O)C(O)(c2c[nH]c3ccccc23)c2cc(Br)ccc21` (stereo not given) the survival was 55% (active).
In the case of `Cc1ccc(CN2C(=O)C(O)(c3c[nH]c4ccccc34)c3cc(Cl)ccc32)cc1` (stereo not given), the survival is reported as -3% (active).
In the case of `CC(C)(C)C(=O)NCC(c1ccc2c(c1)OCO2)N1CCOCC1` (stereo not given), the survival is reported as 0% (active).
For `COc1ccc(CCNC(=O)C(=O)NCC(c2ccc3c(c2)OCO3)N2CCOCC2)cc1` (stereo not given), the survival was 32% (active).
For `O=C(NCCCO)C(=O)NCC(c1ccc2c(c1)OCO2)N1CCOCC1` (stereo not given), the survival was 37% (active).
With `COc1ccc(C(=O)NCC(c2ccc3c(c2)OCO3)N2CCN(C)CC2)cc1` (stereo not given) the survival was 47% (active).
For `COCCNC(=O)C(=O)NCC(c1ccc2c(c1)OCO2)N1CCOCC1` (stereo not given), the survival was 0% (active).
In the case of `COc1ccc(OC)c(CNS(=O)(=O)c2ccc(-c3cc(C(F)(F)F)on3)s2)c1`, the survival is reported as -4% (active).
